Source: PubChem
An excerpt weighted towards active compounds, which were near 31% of everything screened.
CYP2C9 activ – human CYP2C9 activators, primary screen, biochemical, luminescence; AID 1024, 2008; 96,000 compounds, 1.4% hits; recombinant CYP2C9, luciferin-H conversion; active compounds read high; factor 1 = untreated enzyme, 0 = blocked; activation factor at 5 µM; Cytochrome P450 2C9 (Homo sapiens), P11712;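 active = activation factor of 2 or more for CYP2C9 at a 5 µM dose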;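 note: 0 = sulfaphenazole-blocked wells and 1 = vehicle-only wells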
CYP2C19 inhib – blockers of cytochrome P450 2C19 activity – biochemical, luminescence, ADME assay, primary screen. 96,000 compounds, 21% hits. P33261. inhibition, % at 5 µM. CYP2C19 Supersomes, luciferin-H EGE luminescence, 30 min;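 active = CYP2C19 inhibition above a set limit at 5 µM in the primary screen, cut at about 50% in these data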;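 note: plate controls were negative control wells for no effect and 2.5 mM tranylcypromine positive control for full effect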
Target sequence (P33261 whole entry, looked up): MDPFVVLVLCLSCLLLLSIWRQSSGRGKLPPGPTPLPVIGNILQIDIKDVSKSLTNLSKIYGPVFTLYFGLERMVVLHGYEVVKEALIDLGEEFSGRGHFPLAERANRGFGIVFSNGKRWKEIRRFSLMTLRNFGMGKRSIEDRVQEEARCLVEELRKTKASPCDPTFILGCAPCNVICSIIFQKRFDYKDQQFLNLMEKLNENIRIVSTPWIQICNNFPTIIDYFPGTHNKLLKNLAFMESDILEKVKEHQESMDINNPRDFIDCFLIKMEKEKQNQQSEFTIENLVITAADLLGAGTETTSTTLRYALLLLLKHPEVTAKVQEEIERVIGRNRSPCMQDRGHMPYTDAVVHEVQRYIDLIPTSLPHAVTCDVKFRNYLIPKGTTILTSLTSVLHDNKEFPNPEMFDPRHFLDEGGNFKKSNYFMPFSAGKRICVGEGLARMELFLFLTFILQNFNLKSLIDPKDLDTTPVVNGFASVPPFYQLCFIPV
CYP2C19 act – human CYP2C19 activators, primary screen, biochemical, luminescence; activation factor at 5 µM; recombinant CYP2C19, luciferin-H EGE luminescence; active compounds read high; 0 = fully inhibited enzyme, 1 = untreated enzyme; Cytochrome P450 2C19 (Homo sapiens), P33261; 96,000 tested, under 10 active; AID 1025, 2008;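 active = activation factor of at least 2 at 5 µM in the primary screen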;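 note: 0 = wells with 2.5 mM tranylcypromine and 1 = vehicle-only wells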
CYP2C9 inhib – blockers of cytochrome P450 2C9 activity – biochemical, luminescence, ADME assay, primary screen | CYP2C9 Supersomes, luciferin-H conversion | inhibition, % at 5 µM | 96,000 compounds, 20% hits;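 active = blocking of liver enzyme CYP2C9 beyond about 50% at 5 µM, limit read from the data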
The depositor's hits bear a star.

What do the screens show for `CC1CCN(S(=O)(=O)c2ccc3[nH]c(=O)c(=O)[nH]c3c2)CC1`?
CYP2C9 activ: 1; CYP2C19 inhib: 0; CYP2C19 act: 1; CYP2C9 inhib: -4

What do the screens show for `CN1C(=O)C2(Nc3ccccc3-c3nc4ccccc4n32)c2ccccc21` (stereo not given)?
CYP2C9 activ: 0.4; CYP2C19 inhib: 71*; CYP2C19 act: 0.3; CYP2C9 inhib: 64*

What do the screens show for `O=C(Cc1cccc2ccccc12)N1CCCc2ccccc21`?
CYP2C9 activ: 2.3*; CYP2C19 inhib: 43; CYP2C19 act: 0.6; CYP2C9 inhib: -132

How did CCOC(=O)C1=C(C)N(C)C(C)=C(C(=O)OCC)C1c1ccccn1 do in these assays?
CYP2C9 activ: 0.1; CYP2C19 inhib: 50*; CYP2C19 act: 0.5; CYP2C9 inhib: 86*

Results for Cc1cc(C(F)(F)F)n2ncc(C(=O)O)c2n1 ?
CYP2C9 activ: 2*; CYP2C19 inhib: -22; CYP2C19 act: 1.2; CYP2C9 inhib: -99

What do the screens show for `O=C(CN(C(=O)c1ccco1)c1cccc(F)c1)NCc1ccc(F)cc1`?
CYP2C9 activ: 0.7; CYP2C19 inhib: 78*; CYP2C19 act: 0.2; CYP2C9 inhib: 35

What do the screens show for `O=C(OCC(=O)N1CCN(c2ccccc2)CC1)c1ccc2ncsc2c1`?
CYP2C9 activ: 1.6; CYP2C19 inhib: 73*; CYP2C19 act: 0.3; CYP2C9 inhib: -63

Results for Cc1sc2ncnc(N(C)Cc3ccco3)c2c1C ?
CYP2C9 activ: 0.2; CYP2C19 inhib: 96*; CYP2C19 act: 0; CYP2C9 inhib: 78*

How did COc1ccc(N=c2oc3c(OC)cccc3cc2C(=O)NCc2ccco2)c(OC)c1 do in these assays?
CYP2C9 activ: 0.5; CYP2C19 inhib: 30; CYP2C19 act: 0.7; CYP2C9 inhib: 54*

How did CCCC(=O)Nc1ccc2c(c1)nc(CN1CCCCC1)n2C do in these assays?
CYP2C9 activ: 0.9; CYP2C19 inhib: -1; CYP2C19 act: 1; CYP2C9 inhib: 7

How did CCn1c(-c2ccc(F)cc2)n[nH]c1=S do in these assays?
CYP2C9 activ: 0.8; CYP2C19 inhib: 18; CYP2C19 act: 0.8; CYP2C9 inhib: 17

Results for O=C(Nc1ccccc1C(=O)OCc1nnc(-c2ccccc2)o1)c1ccco1 ?
CYP2C9 activ: 0; CYP2C19 inhib: 76*; CYP2C19 act: 0.2; CYP2C9 inhib: 95*

How did CC(C)CCNC(=O)c1ccc2c(c1)ncn2C1CCCCC1 do in these assays?
CYP2C9 activ: 0.7; CYP2C19 inhib: 13; CYP2C19 act: 0.9; CYP2C9 inhib: 33

What do the screens show for `CCOC(=O)Cn1c2[n+](c3ccccc31)CC(O)CS2` (stereo not given)?
CYP2C9 activ: 1; CYP2C19 inhib: 11; CYP2C19 act: 0.9; CYP2C9 inhib: 2

What do the screens show for `CCOC(=O)c1cn(-c2ccccc2CO)c2c(F)c(F)c(F)cc2c1=O`?
CYP2C9 activ: 0.8; CYP2C19 inhib: 30; CYP2C19 act: 0.7; CYP2C9 inhib: 17

How did O=C(Nc1ccc(S(=O)(=O)NCCc2ccccc2)cc1)c1ccco1 do in these assays?
CYP2C9 activ: 0.1; CYP2C19 inhib: 59*; CYP2C19 act: 0.4; CYP2C9 inhib: 95*

How did O=C1CC(=O)N(c2ccccc2)c2ccccc21 do in these assays?
CYP2C9 activ: 1.2; CYP2C19 inhib: 0; CYP2C19 act: 1; CYP2C9 inhib: -24

Results for Cc1cccc(C(=O)NC(NCc2ccco2)C(Cl)(Cl)Cl)c1 (stereo not given) ?
CYP2C9 activ: 0.4; CYP2C19 inhib: 32; CYP2C19 act: 0.7; CYP2C9 inhib: 58*

Results for CCCC(=O)C1=C(c2ccccc2)C(C#N)(C#N)C(C#N)=C1N ?
CYP2C9 activ: 0.3; CYP2C19 inhib: 32; CYP2C19 act: 0.7; CYP2C9 inhib: 73*

What do the screens show for `CCOC(=O)c1[nH]c2ccc(F)cc2c1NC(=O)CN1CCc2cc(OC)c(OC)cc2C1`?
CYP2C9 activ: 0.2; CYP2C19 inhib: 68*; CYP2C19 act: 0.3; CYP2C9 inhib: 81*

What do the screens show for `CCOC(=O)c1cccc(N2C(N)=NC(N)=NC2(C)C)c1`?
CYP2C9 activ: 1; CYP2C19 inhib: -4; CYP2C19 act: 1; CYP2C9 inhib: 4

Results for CC(=O)Nc1cc(-c2nn3c(C)nnc3s2)ccc1C ?
CYP2C9 activ: 1.2; CYP2C19 inhib: 6; CYP2C19 act: 0.9; CYP2C9 inhib: -19

Results for Cc1ccc(C)c(-c2nnc(OCC(=O)Nc3cc(C)on3)c3ccccc23)c1 ?
CYP2C9 activ: 0.1; CYP2C19 inhib: 76*; CYP2C19 act: 0.2; CYP2C9 inhib: 95*

What do the screens show for `O=C(Nc1ccc(N2CCN(C(=O)c3ccccc3)CC2)c(Cl)c1)c1ccco1`?
CYP2C9 activ: 0.4; CYP2C19 inhib: 41; CYP2C19 act: 0.6; CYP2C9 inhib: 62*

Results for COc1ccccc1C(=O)N/C(=C/c1ccc(Br)cc1)C(=O)NCC(=O)O ?
CYP2C9 activ: 0.7; CYP2C19 inhib: 37; CYP2C19 act: 0.6; CYP2C9 inhib: 26

How did O=C(Nc1cccc(F)c1)N1CCN(C/C=C/c2ccccc2)CC1 do in these assays?
CYP2C9 activ: 0.8; CYP2C19 inhib: 24; CYP2C19 act: 0.8; CYP2C9 inhib: 22

Results for CCOc1ccc(-c2nn[nH]n2)cc1 ?
CYP2C9 activ: 1.2; CYP2C19 inhib: 2; CYP2C19 act: 1; CYP2C9 inhib: -17

What do the screens show for `CCCNC(=O)COC(=O)CCC(=O)c1ccc(F)cc1`?
CYP2C9 activ: 1.1; CYP2C19 inhib: 16; CYP2C19 act: 0.8; CYP2C9 inhib: -12

What do the screens show for `Cc1cccc2cc(C(c3nnnn3Cc3ccc4c(c3)OCO4)N3CCCC3)c(=O)[nH]c12` (stereo not given)?
CYP2C9 activ: 0.5; CYP2C19 inhib: 38; CYP2C19 act: 0.6; CYP2C9 inhib: 50*

How did COc1ccc(OC(=O)c2cccc([N+](=O)[O-])c2)c(C(=O)/C=C/c2cccs2)c1 do in these assays?
CYP2C9 activ: 0.3; CYP2C19 inhib: 62*; CYP2C19 act: 0.4; CYP2C9 inhib: 75*

How did O=C(Cn1cnc2c(nnn2-c2ccc(F)cc2)c1=O)N1CCCC1 do in these assays?
CYP2C9 activ: 1.1; CYP2C19 inhib: -14; CYP2C19 act: 1.1; CYP2C9 inhib: -14

Results for O=C(COc1ccc(Br)cc1)NCc1ccccn1 ?
CYP2C9 activ: 0.6; CYP2C19 inhib: 65*; CYP2C19 act: 0.4; CYP2C9 inhib: 37

What do the screens show for `COc1ccc(C2CC(=O)C3=C(C2)NC(C)=C(C#N)C3c2ccc(N(C)C)cc2)cc1` (stereo not given)?
CYP2C9 activ: 0.1; CYP2C19 inhib: 64*; CYP2C19 act: 0.4; CYP2C9 inhib: 87*

How did CCOC(=O)N1CCC2(CC1)C(C#N)=C(N)Oc1n[nH]c(C)c12 do in these assays?
CYP2C9 activ: 0.7; CYP2C19 inhib: 50*; CYP2C19 act: 0.5; CYP2C9 inhib: 33

How did COc1ccc(OC)c(NC(=O)c2ccc(NS(C)(=O)=O)cc2)c1 do in these assays?
CYP2C9 activ: 1.4; CYP2C19 inhib: 18; CYP2C19 act: 0.8; CYP2C9 inhib: -42
